Bioassay records deposited in PubChem by Broad Institute.
miR122 inh – miR-122 suppressors via Renilla sensor increase, primary screen, cell-based, Huh7 psiCHECK-miR122, Renilla luciferase, single point; activation, % at 12.5 µM; AID 623901, 2012; 48 h; 340,000 compounds, 0.14% hits;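 active means mean activation of 30% or more, with every replicate also reaching 30%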;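 further: higher luciferase signal means stronger suppression of miR-122 activity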
Each line names hits and unclear results; the compound was inactive in the other large screens. The entries come from a sample that favours hits as a whole.

CCCN(C)C[C@@H]1Oc2ncc(/C=C/c3ccccc3)cc2C(=O)N([C@H](C)CO)C[C@@H]1C	none
CC(=O)N(C)C[C@H]1Oc2cc(C#C[C@H](C)O)ccc2S(=O)(=O)N([C@H](C)CO)C[C@H]1C	none
CO[C@@H]1CN(C)C(=O)c2cc(NC(=O)Cc3ccccc3)ccc2OC[C@H](C)N(C)C[C@H]1C	none
CO[C@@H]1CN(C)C(=O)c2ccc(NC(=O)C3CCC3)cc2OC[C@@H](C)NC[C@H]1C	none
CCOc1ccc(NS(=O)(=O)c2ccc(NC(=S)NC(=O)CC(C)C)cc2)cc1	none
CCCNC(=O)N(C)C[C@H]1Oc2ncc(C#Cc3ccccc3F)cc2C(=O)N([C@@H](C)CO)C[C@@H]1C	none
C[C@H](O)C#Cc1ccc2c(c1)O[C@@H](CN(C)CC1CCOCC1)[C@H](C)CN([C@@H](C)CO)S2(=O)=O	none
c1ccc(-c2nnc3n2CCCC3)cc1	miR122 inh 33
CCOC(=O)c1ccc(-n2ccnc2)c(NC(=O)c2cccc(Br)c2)c1	none
COc1ccccc1-c1ccc2c(c1)O[C@H](CN(C)S(=O)(=O)c1ccc(C)cc1)[C@@H](C)CN([C@@H](C)CO)S2(=O)=O	none
CC(=O)c1cccc(S(=O)(=O)NCC2CCCCC2)c1	miR122 inh 51.0
C[C@@H]1CN([C@@H](C)CO)C(=O)Cc2cc(N(C)C)ccc2O[C@@H]1CN(C)Cc1ccc(C(=O)Nc2ccccc2N)cc1	none
FC(F)(F)c1cc(CCN2CCNC[C@@H]2CC2CCCCC2)cc(C(F)(F)F)c1	miR122 inh 37.7
C[C@@H](O)C#Cc1cnc2c(c1)C(=O)N([C@@H](C)CO)C[C@H](C)[C@@H](CN(C)Cc1cncnc1)O2	none
COc1ccc(NC(=O)CN(C)C(=O)/C=C/c2ccc(OCc3ccccc3)cc2)cc1	miR122 inh 43
CCCNC(=O)N(C)C[C@@H]1Oc2ncc(/C=C/c3ccccc3)cc2C(=O)N([C@@H](C)CO)C[C@H]1C	none
C[C@@H]1CN([C@H](C)CO)S(=O)(=O)c2ccc(C#Cc3ccccc3F)cc2O[C@@H]1CN(C)C(=O)Cc1ccncc1	miR122 inh 52
C[C@@H]1CN([C@H](C)CO)C(=O)c2cc(-c3ccccc3)cnc2O[C@@H]1CN(C)C(=O)Nc1ccccc1	none
Cc1cc(C(=O)Nc2cccc3c2O[C@H](CN(C)Cc2ccc(C(=O)Nc4ccccc4N)cc2)[C@H](C)CN([C@@H](C)CO)C3=O)n(C)n1	none
C[C@@H]1CN([C@H](C)CO)S(=O)(=O)c2ccc(-c3cccc(C#N)c3)cc2O[C@H]1CN(C)Cc1ccccn1	none
COCC#Cc1ccc2c(c1)O[C@@H](CN(C)C(C)=O)[C@@H](C)CN([C@@H](C)CO)S2(=O)=O	none
COc1cccc(NC(=O)N(C)C[C@H]2Oc3ncc(C#Cc4ccccc4)cc3C(=O)N([C@@H](C)CO)C[C@@H]2C)c1	none
CC(C)C#Cc1ccc2c(c1)O[C@H](CN(C)C(=O)CC1CC1)[C@@H](C)CN([C@H](C)CO)S2(=O)=O	none
CCCNC(=O)C[C@H]1CC[C@H]2[C@H](COc3ccc(NC(=O)c4ccc5c(c4)OCO5)cc3C(=O)N2C)O1	none
O=C1CC(Sc2nnnn2-c2ccccc2)C(=O)N1c1cccc(Cl)c1 (configuration not stated)	miR122 inh 52
C[C@H](CO)N1C[C@H](C)[C@H](CN(C)C(=O)c2ccccn2)Oc2ncc(-c3cccc(F)c3)cc2C1=O	none
CCCC#Cc1cnc2c(c1)C(=O)N([C@H](C)CO)C[C@H](C)[C@H](CN(C)Cc1ccccc1F)O2	none
CCCC#Cc1ccc2c(c1)O[C@H](CN(C)C(=O)CC)[C@@H](C)CN([C@@H](C)CO)S2(=O)=O	none
CC(C)C#Cc1ccc2c(c1)O[C@H](CN(C)C(=O)NC(C)C)[C@H](C)CN([C@H](C)CO)S2(=O)=O	none
Cc1noc(C)c1NC(=O)N(C)C[C@@H]1Oc2ncc(C#CCC(C)C)cc2C(=O)N([C@H](C)CO)C[C@H]1C	none
C/C=C/c1cnc2c(c1)C(=O)N([C@H](C)CO)C[C@@H](C)[C@H](CN(C)S(=O)(=O)c1cccs1)O2	none
CC(C)C#Cc1ccc2c(c1)O[C@H](CN(C)C(=O)c1ccncc1)[C@@H](C)CN([C@@H](C)CO)S2(=O)=O	miR122 inh 41
C[C@H]1CN([C@@H](C)CO)C(=O)Cc2cc(NC(=O)Nc3ccc(C(F)(F)F)cc3)ccc2O[C@H]1CN(C)S(=O)(=O)c1ccc(F)cc1	none
COc1ccc(CN2CCc3c([nH]c4ccccc34)C2)c(OC)c1C	miR122 inh 42
CCCNC(=O)N(C)C[C@@H]1Oc2cc(Br)ccc2S(=O)(=O)N([C@H](C)CO)C[C@H]1C	none
C[C@H](CO)N1C[C@H](C)[C@H](CN(C)Cc2cncnc2)Oc2cc(C#C[C@@H](C)O)ccc2S1(=O)=O	none
Cc1ccc(S(=O)(=O)N(C)C[C@@H]2Oc3cc(C#CC4CCCC4)ccc3S(=O)(=O)N([C@H](C)CO)C[C@@H]2C)cc1	none
COc1cccc(NC(=O)N(C)C[C@H]2Oc3ncc(C#Cc4cccnc4)cc3C(=O)N([C@H](C)CO)C[C@H]2C)c1	none
C[C@@H]1CN([C@@H](C)CO)C(=O)c2cccc(N(C)C)c2O[C@@H]1CN(C)Cc1ccc(C(=O)Nc2ccccc2N)cc1	none
C[C@H](O)C#Cc1ccc2c(c1)O[C@@H](CN(C)C)[C@@H](C)CN([C@H](C)CO)S2(=O)=O	none
C[C@@H]1CN([C@@H](C)CO)C(=O)Cc2cc(NC(=O)c3ccncc3)ccc2O[C@H]1CN(C)Cc1ccc(-c2ccccc2)cc1	miR122 inh 32
C[C@H](O)C#Cc1ccc2c(c1)O[C@@H](CN(C)Cc1ccc(-c3ccccc3)cc1)[C@@H](C)CN([C@@H](C)CO)S2(=O)=O	miR122 inh 38.5
O=[N+]([O-])c1ccc(N/N=C/c2ccc[nH]2)cc1	miR122 inh 45
C[C@H]1CN([C@@H](C)CO)C(=O)c2cc(C#Cc3ccccc3)cnc2O[C@@H]1CN(C)C(=O)c1ccccn1	none
CCCNC(=O)C[C@@H]1CC[C@@H]2[C@H](COc3ccc(NC(=O)Nc4c(C)noc4C)cc3C(=O)N2C)O1	none
COc1ccccc1C#Cc1ccc2c(c1)O[C@H](CN(C)Cc1cncnc1)[C@@H](C)CN([C@H](C)CO)S2(=O)=O	none
CCC(=O)N(C)C[C@H]1Oc2ncc(C#CC3(O)CCCC3)cc2C(=O)N([C@H](C)CO)C[C@H]1C	none
CN(C)CCNc1nc2sc3c(c2c(=O)n1CCc1ccccc1)CCCCC3	miR122 inh 32.4
C[C@H](O)C#Cc1ccc2c(c1)O[C@H](CN(C)C(=O)c1ccncc1)[C@@H](C)CN([C@@H](C)CO)S2(=O)=O	none
CC(=O)N(C)C[C@@H]1Oc2cc(C#CC3CCCCC3)ccc2S(=O)(=O)N([C@H](C)CO)C[C@H]1C	none
C[C@@H]1CN([C@H](C)CO)C(=O)c2cc(C3=CCCCC3)cnc2O[C@@H]1CN(C)C(=O)c1ccc(F)cc1	none
CC(C)C#Cc1ccc2c(c1)O[C@H](CN(C)C(=O)c1ccccc1)[C@@H](C)CN([C@H](C)CO)S2(=O)=O	none
CCCC#Cc1cnc2c(c1)C(=O)N([C@@H](C)CO)C[C@@H](C)[C@H](CN(C)Cc1cccnc1)O2	none
C[C@H](O)C#Cc1ccc2c(c1)O[C@H](CN(C)C)[C@H](C)CN([C@@H](C)CO)S2(=O)=O	none
C/C=C/c1ccc2c(c1)O[C@H](CN(C)C(=O)c1cnccn1)[C@H](C)CN([C@H](C)CO)S2(=O)=O	miR122 inh 33
COc1cccc(NC(=O)N(C)C[C@@H]2Oc3cc(-c4cccc(C(=O)N(C)C)c4)ccc3S(=O)(=O)N([C@H](C)CO)C[C@H]2C)c1	none
